Screening data (PubChem)
Pf growth 48h = inhibits P. falciparum growth in the first generation, 48 h | AID 504832 | P. falciparum luciferase growth in erythrocytes, 48 h | Potency, µM (doses to about 28.7 µM), for the others: top-dose activity change, negative = inhibition, hits mostly inhibitors | 5.9% of 310,000 active; further: potency means the concentration at half of the fitted maximal effect; on the % scale 0 is the no-effect control and ±100 the full control effect
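In quantitative HTS format, infected erythrocytes bearing luciferase-reporter parasites were treated for a single generation at 37 C. Luminescence after adding detection reagent served as the growth measure.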
AMA1 RON2 block = AMA1-RON2 (P. falciparum) interaction inhibition | AlphaScreen AMA1-biotinylated RON2 peptide binding | Potency, µM (doses to about 58.2 µM), without a hit: top-dose activity change, negative = inhibition, most hits filed as inhibitors | 0.2% of 360,000 active | AID 720542;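 further: potency means the concentration at half of the fitted maximal effect; 0% = vehicle wells and -100% = peptide control; nearly all actives have a fitted effect of over 45% in size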
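AMA1 (3D7) with his tag at 25 nM final met compounds first, then biotinylated RON2 peptide at 25 nM; detection used donor plus acceptor beads, 10 µg/mL apiece, read by AlphaScreen after 30 min at room temperature.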
Shiga toxin inh = inhibitors of Shiga toxin in Vero cells. Vero cells, Shiga toxin protein synthesis inhibition reporter. inhibition, % at 38.7 µM. 9.2% of 290,000 active. AID 2315; in the data active means inhibition mostly above about 28%, no sharp cut-off; inactive means mostly below about 43%; further: 0% is about no effect
Cycloheximide cs = affects cycloheximide protein synthesis inhibition readout, counter-screen. cell reporter, cycloheximide protein synthesis inhibition counterscreen. max response, %. 12% of 300,000 active. AID 2314; in the data active means max response mostly above about 13%, no sharp cut-off; inactive means mostly below about 14%; further: read at 38.3 µM for the half of the compounds with a filed dose; 0% is about no effect
HCV inhibitor = inhibitors of hepatitis C virus infection; Huh7.5.1 HCVcc-Cre infection, luciferase reporter, 44 h; Potency, µM (highest dose often 41.8 µM), for the others: at the top dose activity change, negative = inhibition, usual class: inhibitors; 3.4% of 340,000 active; further: potency means the concentration at half of the fitted maximal effect; on the % scale 0 is the no-effect control and ±100 the full control effect
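Luciferase read-out (15 sec integration) after a 15 min room-temperature substrate step quantifies HCVcc-Cre infection. Cells, 1,000 per well, had compound added 4 h post-plating, then virus at ~0.5 moi, and were cultured 44 h.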
Pf growth 96h = P. falciparum growth inhibition at 96 hours; 6.9% of 320,000 active; P. falciparum luciferase reporter growth, 96 h; Potency, µM (top dose mostly 28.7 µM), for the others: top-dose activity change, negative = inhibition, actives largely listed as inhibitors; AID 504834; further: potency means the concentration at half of the fitted maximal effect; on the % scale 0 is the no-effect control and ±100 the full control effect
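Parasite growth measured via integrated firefly luciferase reporter in P. falciparum. Infected erythrocytes at 2% hematocrit, 0.05% parasitemia final were treated 96 hours at 37 C under 5% CO2, and luminescence was read.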
* = called active by the depositor; ? = inconclusive; nt = no result given; + = active, no number; [ ] = another dose, or the depositor's remark. Hits are enriched below; roughly 21% of the tested compounds scored in any of these assays. Unless noted, the call rests on the fitted dose curve; in most records, active means well fitted curve in the direction sought with a large enough effect; inconclusive means small, poorly fitted or top-dose-only effect, or another doubt; inactive means no such curve, though single readings can be large; an effect the other way counts as inactive or inconclusive.

SMILES	Pf growth 48h	AMA1 RON2 block	Shiga toxin inh	Cycloheximide cs	HCV inhibitor	Pf growth 96h
O=C(Cn1nc(CNc2ccc(Cl)cc2)[n+]2c1CCCCC2)c1ccc(Br)cc1	0.928µM*	-17.3%	-15.8	-6.4	41.3%	?
Cc1ccc(CNC(=O)C(C)C2Sc3ccccc3NC2=O)cc1 (configuration not stated)	?	4.4%	-13.5	-1.2	-5.6%	?
CC(C)(C)SCCNC(=O)/C=C/c1ccc([N+](=O)[O-])cc1	10.9%	2.1%	32.6*	20.6*	0.4%	?
O=C(Nc1ncc2c(n1)-c1ccccc1CC2)c1ccc(F)cc1	1.6%	0.9%	-6.6	-3.0	-29.9%	2.2%
COc1cc(C(=O)NCCOc2cc(C)ccc2C(C)C)cc(OC)c1OC	1.3%[0.00184 µM]	-7.6%	-5.3	-0.7	2.82µM*	90.8%
C=Cc1ccc(S(=O)(=O)O)cc1	-9.1%	nt	2.3	-4.7	nt	1.4%
CC(=O)N1CCN(C(=O)c2ccco2)CC1	18.5%	-11.9%	-1.7	3.1	2.5%	107.9%
OC(c1cc(C(F)(F)F)nc2c(Cl)cc(Cl)cc12)C1CCCCN1 (configuration not stated)	0.0131µM*	?	-14.6	-5.4	?	0.0033µM*
Cc1cc(OC(F)F)ccc1NC(=S)NC1CCCC1	?	-4.0%	-6.0	-2.2	-24.4%	13.1µM*
COc1ccc(C(NC(=O)/C=C/c2ccco2)c2ccc(OC)cc2)cc1	10.4µM*	-4.1%	1.5	6.6	-8.1%	2.33µM*
COCCNCc1nc2sc(C)c(-c3ccccc3)c2c(=O)[nH]1	3.7%	93.3%	23.4	-2.4	-22.8%	2.4%
ClC(Cl)c1nnc(-c2ccccc2)c(-c2c[nH]c3ccccc23)n1	?	-6.7%	+	12.5	?	9.28µM*
COc1cc(C(=O)N[C@H](C(=O)NC(C)C23CC4CC(CC(C4)C2)C3)C(C)C)cc(OC)c1OC (some centres not stated)	nt	-4.8%	-13.3	-5.4	11.2%	?
CCCSc1ccc(C(=O)Nc2ccc(F)cc2F)cn1	28.4%	23.3%	30.0	29.7*	-13.3%	31.9%
CCC(c1nnnn1CCc1ccccc1)N(Cc1ccco1)Cc1cc2c(C)ccc(C)c2[nH]c1=O (configuration not stated)	?	-2.3%	-8.2	-0.8	11.2µM*	-3.1%
O=C(O)c1cn(C2CCCCC2)c2ccccc2c1=O	?	-5.1%	-0.6	-2.9	0.4%	-19.4%
COc1cccc(/C=N/Nc2nc3ccccc3n3cnnc23)c1O	?	79.5%	-3.7	10.4	?	?
O=C(Nc1cccn2ncnc12)c1ccc(Cl)cc1	42.1%	7.5%	44.5	11.9	1.9%	3.0%
Cc1cccc(Nc2cc(C)c3c(O)cccc3n2)c1C	0.738µM*	?	92.0*	31.9*	?	1.1%
O=C(NC(NNc1ccc([N+](=O)[O-])cc1)(C(F)(F)F)C(F)(F)F)c1ccccc1Cl	-6.5%	-9.6%	-14.3	-2.8	?	?
COc1cc(Nc2nc(-c3ccccc3)c3cc(C)ccc3n2)cc(OC)c1OC	?	-26.1%	-10.7	15.1	10µM*	2.7%
O=C1C(Cl)=C(NCCc2ccccc2)C(=O)N1CCc1ccccc1	nt	70.7%	9.1	5.7	1.8%	?
Cc1ccc2[nH]c(=O)c3cc(C(=O)NCCC(C)C)sc3c2c1	?	-8.3%	-3.7	-2.8	?	9.7%
CC(C)C[C@@H](CN1CCCC1CN1C(=S)NC[C@@H]1Cc1ccc(O)cc1)N1C[C@H](Cc2ccc(O)cc2)N(CCc2ccccc2)C1=S (some centres not stated)	nt	7.5%	nt	nt	-52.2%	nt
O=C(CN(Cc1ccco1)C(=O)c1ccc(F)cc1)Nc1ccccc1Br	nt	-3.5%	nt	nt	?	nt
SMILES	Pf growth 48h	AMA1 RON2 block	Shiga toxin inh	Cycloheximide cs	HCV inhibitor	Pf growth 96h
O=C(/C=C/c1ccc([N+](=O)[O-])cc1)NCCc1ccccc1	6.6%	-1.8%	17.8	9.2	-5.6%	-46.2%
CCOC(=O)C(Sc1ncnc2c1sc1nc(N3CCOCC3)c3c(c12)CCCC3)c1ccccc1 (configuration not stated)	1.65µM*	nt	18.2	-2.8	nt	?
O=C(COC(=O)c1ccc([N+](=O)[O-])o1)Nc1nc2ccccc2s1	-23.8%	-7.9%	52.4	14.9	10µM*	-1.9%
CCCN1C(=O)/C(=C/c2cc(C)n(C)c2C)SC1=Nc1ccc(OC)cc1	?	-22.1%	-13.9	-2.1	?	13.1µM*
CCCNC(=O)c1cc(-c2ccco2)on1	445.2%	-3.1%	119.6*	48.8*	-15.5%	-0.1%
c1ccc(CCCNc2ncnc3nc[nH]c23)cc1	17.5%	15.8%	36.6	27.1*	?	?
CCN1Cc2c(/C=C/c3ccccc3)nc3ccc(OC)cc3c2N(c2cccc(Cl)c2)C1	2.08µM*	-18.9%	-4.5	0.5	17.8µM*	3.29µM*
Cc1cccc(NC(=O)c2ccc(NCCc3ccccc3)c([N+](=O)[O-])c2)c1	-6.9%	-12.3%	-6.2	-2.3	-2.9%	-29.1%
c1csc(-c2nn3c(C4CCCCC4)nnc3s2)c1	nt	-1.7%	nt	nt	-14.7%	nt
COc1cccc(N2CC(O)=C(c3nc4ccccc4s3)C2=N)c1	4.8%	75.6%	54.3*	32.8*	?	-0.1%
Cc1ccc(S(=O)(=O)N2CCN(C(=O)N3CCOCC3)C2C(C)C)cc1 (configuration not stated)	-18.0%	16.2%	-14.0	-7.8	16.9%	11.7µM*
CCn1cc(S(=O)(=O)NCCc2ccc(OC)c(OC)c2)cn1	4.6%	0.4%	-3.2	-3.6	-3.5%	85.6%
CC1(c2ccc(OC(F)F)cc2)NC(=O)N(CC(=O)N2CCN(C(=O)c3ccco3)CC2)C1=O (configuration not stated)	1.9%	-8.7%	nt	nt	-5.3%	-8.0%
Cc1cccc(N2CN(S(=O)(=O)c3cccc([N+](=O)[O-])c3)c3nc4ccccc4nc32)c1	nt	4.6%	nt	nt	-3.4%	nt
CSc1cccc(NC(=O)c2ccc(CN3CCc4ccccc4C3)cc2)c1	4.15µM*	-9.6%	22.1	12.8	8.91µM*	3.2%
COc1cccc(C2=CC(=O)C[C@H](c3ccc4c(c3)OCO4)C2)c1OC	28.4%	-28.1%	nt	nt	10µM*	?
Cc1onc(-c2ccccc2Cl)c1C(=O)N1CCCCC1	-3.9%	2.8%	1.5	-2.2	-3.6%	9.4%
O=C(Nc1ccc(-c2cn3ccsc3n2)cc1)c1ccc(F)c(S(=O)(=O)N2CCOCC2)c1	0.0%	-28.5%	19.2	16.9	5.62µM*	9.28µM*
CCOc1ccc(NC(=O)CN(C)C(=O)c2cc(-c3ccc(OC)cc3)nc3ccccc23)cc1OCC	9.28µM*	-9.4%	nt	nt	?	7.38µM*
O=S(=O)(c1ccc(OCC(O)CNCc2ccco2)c(Cl)c1)N1CCOCC1 (configuration not stated)	8.28µM*	14.4%	20.5	-2.7	-1.0%	?
CCOC(=O)C1(C)NC(c2ccco2)C2C(=O)N(CC)C(=O)C21 (configuration not stated)	-3.0%	-5.9%	-2.8	-1.0	13.8%	2.94µM*
C[C@@H](NC(=O)c1nc[nH]c1C(=O)NCCCCCNC(=O)OC(C)(C)C)c1ccccc1	nt	130.7%	nt	nt	?	nt
O=C1NCN(c2ccccc2)C12CCN(CCCC(c1ccc(F)cc1)c1ccc(F)cc1)CC2	1.9µM*	-10.7%	-7.1	-3.1	?	3.7µM*
